# Records with an inconclusive call do not appear. Active and inactive are the calls of the source. The call rests on the fitted dose curve.
# Experiment: qHTS assay to identify small molecule agonists of the AP-1 signaling pathway - cell viability counter screen (AID 1159525); further: nearly all actives have a fitted effect of over 55% in size
# Details: ME-180 (cervical carcinoma) AP-1-bla cells viability, ATP luminescence, 5 h; series mostly up to 76.8 µM; viability change, negative = cytotoxic: at the top concentration
# Source text: National Center for Advancing Translational Sciences [NCATS]
# NIH Chemical Genomics Center [NCGC]
# U.S. Environmental Protection Agency [EPA]
# National Institutes of Environmental Health Sciences [NIEHS]
# National Toxicology Program [NTP]
# U.S. Food and Drug Administration [FDA]
# Activator protein-1 (AP-1), a transcription factor, plays an important role in tumor genesis by regulating genes involved in cell proliferation, differentiation, apoptosis, and angiogenesis. AP-1 activity is induced by a complex network of signaling pathways that involves extracellular signals, such as growth factors. The AP-1 protein complex formed from c-Fos and c-Jun binding to the AP-1 response element results in transcriptional activation of genes containing such elements within their promoter.
# Low molecular weight molecules have been discovered and developed to modulate various components of these signaling pathways, for example, MAP kinase inhibitors. However, many points of pathway modulation remain untested due to the lack of chemical probes making this signaling locus of general interest.
# Using a beta-lactamase reporter-gene under control of the AP-1 response element, a cell-based assay [CellSensor(TM) AP-1-bla ME-180 developed by Invitrogen Corp.] was used to measure EGF-induced signaling. The Tox21 10K library compounds were measured for their ability to positively modulate the action of EC50 EGF on reporter gene activity. Compounds were screened in a 15-pt titration series in 1536-well format. The cytotoxicity of the Tox21 compound library against this cell line was tested in parallel by measuring the intra cellular ATP content in the same wells.
# Tox21 Assay Protocol Summary:
# 2500 cells/5uL in Opti-MEM medium containing 0.5% dialyzed FBS, 0.1 mM NEAA, 1 mM sodium pyruvate and 10 mM HEPES was dispensed into 1536-well black wall/clear bottom plates using a Multidrop dispenser and cells were cultured at 37 degrees Celsius overnight. Next day 23 nL of compounds dissolved in DMSO, positive controls or DMSO were delivered to each well using a pin tool. The plates were incubated at 37 degrees Celsius for 5 hours. 1 uL of LiveBLAzerTM B/G FRET substrate (Solution A+B+C+D) was added to each well using a Flying Reagent Dispenser. After incubated at room temperature for 2.5 hours the plates were measured on an EnVision plate reader at Excitation 405nm, Emission1=460nm and Emission 2=530nm. The %Activity was determined from the ratio of 460nm/530nm.
# After the plates were read for Beta-Lactamase assay on Envision; 3 ul Cell Titer Glo (Promega) was added to measure the cytotoxicity and the plates were then incubated at RT in dark for 30 min. The luminescence was read on ViewLux (Perkin Elmer, Shelton, CT) using 6 sec exposure. ViewLux data was expressed as relative luminescence units.
# For primary data analysis, raw plate reads for each titration point were first normalized relative to […] EGF control (100%) and DMSO only wells (basal, 0%).
# For primary data analysis for viability assay, raw plate reads for each titration point were first normalized Tetra n-octyl ammonium bromide control (-100%) and DMSO (control, 100%).
row,Structure (SMILES),"viability change, negative = cytotoxic"
1,CCCCNCC,0.648% (inactive)
2,COc1cnc(NS(=O)(=O)c2ccc(N)cc2)nc1,-6.13% [at 35.3 µM] (inactive)
3,CCCC[O][Al]([O]CCCC)[O]CCCC,7.05% (inactive)
4,CC(C)OC(=O)C(C(=O)OC(C)C)=C1SC=CS1,-24.4% [at 35.3 µM] (inactive)
5,N=C(N)N,-1.03% [at 35.3 µM] (inactive)
6,CC(=O)OCC(=O)[C@@]1(O)CC[C@H]2[C@@H]3CCC4=CC(=O)C=C[C@]4(C)[C@H]3[C@@H](O)C[C@@]21C,-1.17% [at 35.3 µM] (inactive)
7,c1cc2ccc3ccc4ccc5cccc6c(c1)c2c3c4c56,-12.5% [at 2.72 µM] (inactive)
8,O=C[C@@H](O)[C@H](O)[C@H](O)CO,-5.98% (inactive)
9,C=CCOC(=O)CCCCCCCC,-7.86% (inactive)
10,Cc1cc(C)c(C)c(C)c1,-4.71% (inactive)
11,Cc1ccc(O)c(C(=O)c2ccccc2)c1,-0.326% (inactive)
12,NNC(=O)OCc1ccccc1,-5.58% (inactive)
13,C[C@@H](CN1CC(=O)NC(=O)C1)N1CC(=O)NC(=O)C1,-3.36% [at 35.3 µM] (inactive)
14,CC(=O)Nc1ccc(OCCOCCOc2ccc(NC(C)=O)cc2)cc1,-0.317% [at 35.3 µM] (inactive)
15,CC1(C)CC(N)CC(C)(C)N1,11.6% (inactive)
16,O=C1CCCc2c(O)cccc21,-1.8% [at 35.3 µM] (inactive)
17,CC1=C(O)C(=O)CO1,-3.33% (inactive)
18,CCCCCCCCCCCC(C)=O,4.21% (inactive)
19,O=C1c2ccccc2C(=O)N1CO,0.0672% (inactive)
20,O=C1Nc2ccccc2C1=O,7.26% (inactive)

row,Structure (SMILES),"viability change, negative = cytotoxic"
1,O=C(O)CCCCCCCCCC(=O)O,0.488% (inactive)
2,NCC1CCC(C(=O)Oc2ccc(CCC(=O)O)cc2)CC1 (stereo not given),6.04% [at 35.3 µM] (inactive)
3,Cc1cc(C)c(N)c(Cl)c1,-10.4% (inactive)
4,C=CCN(CC=C)CC=C,-3.31% (inactive)
5,CC(C)(O)CCCC1=CCC(C=O)CC1 (stereo not given),-2.88% (inactive)
6,Cc1nc2ccc(Cl)cc2[nH]1,4.15% (inactive)
7,Cc1ccc(Br)cc1,-1.86% (inactive)
8,COc1cc2nc(N3CCN(C(=O)C4CCCO4)CC3)nc(N)c2cc1OC (stereo not given),-10% [at 35.3 µM] (inactive)
9,C/C=C(\C)C(=O)OC/C=C(\C)CCC=C(C)C,4.65% (inactive)
10,C[C@H]1COc2c(C3(N)CC3)c(F)cc3c(=O)c(C(=O)O)cn1c23,-1.05% [at 35.3 µM] (inactive)
11,COC(=O)c1ccc(C(=O)O)cc1,9.57% (inactive)
12,CC(C)(C)c1ccc(C(=O)CCCCl)cc1,7.7% [at 35.3 µM] (inactive)
13,CCCCCCC(=O)c1ccccc1,3.04% (inactive)
14,CC(C)(C)C(=O)CCc1ccc(Cl)cc1,0.686% (inactive)
15,CN1C(CCl)Nc2cc(Cl)c(S(N)(=O)=O)cc2S1(=O)=O (stereo not given),-4.13% [at 35.3 µM] (inactive)
16,O=C(O)Cc1c(Cl)ccc(Cl)c1Cl,-7.38% (inactive)
17,CC1(C)C(=O)C(C)(C)C1=O,7.94% (inactive)
18,CCCCOCCCC,0.159% (inactive)
19,CCN(CC)CC(=O)Oc1ccc(NC(C)=O)cc1,0.956% [at 35.3 µM] (inactive)
20,CC(C)OCCO,-5.12% (inactive)
